PubChem BioAssay (NCATS)
Values without a mark were called inactive. Calls of active or inactive are those of the source. Calls come from the whole dose curve; as a rule, active = well fitted curve in the direction sought with a large enough effect; inconclusive = small, poorly fitted or top-dose-only effect, or another doubt; inactive = no such curve, though single readings can be large; an effect the other way counts as inactive or inconclusive.

The compounds below were run against alpha-glucosidase (Oryza sativa, rice) (UniProt Q653V4) (assay: Counterscreen for Glucocerebrosidase Inhibitors: qHTS Assay for Rice alpha-Glucosidase at pH 5.0 (AID 997;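 note: 0% = full activity with enzyme and -100% = basal without enzyme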)). Conditions: rice alpha-glucosidase enzyme activity; series mostly up to 76.9 µM; activity change, negative = inhibition: at the top concentration.
Summary of the method: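 Endpoint fluorogenic assay at pH 5.0: compounds (0.7 nM to 77 uM) titrated against 4 nM rice enzyme and 400 uM 4-MU-alpha-glucoside for 20 min at room temperature; NaOH/glycine stop, read ex 365/em 440 nm, Hill-fitted AC50.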

SMILES	activity change, negative = inhibition [%]	outcome
N#CC(C#N)=Cc1ccc(O)c(O)c1	-4.66	–
N[C@@H]1C[C@H]1c1ccccc1	-3.65	–
O=c1[nH]c2ccccc2n1C1CCN(CCCC(c2ccc(F)cc2)c2ccc(F)cc2)CC1	-14.3	–
O=c1[nH]c2ccccc2n1CCCN1CCC(n2c(=O)[nH]c3cc(Cl)ccc32)CC1	-4.14	–
CCCC(C)(COC(N)=O)COC(=O)NC(C)C (centres undefined)	-0.445	–
NCC1(CC(=O)O)CCCCC1	0.216	–
CCCN1CCC[C@@H]2Cc3nc(N)ncc3C[C@H]21	-3.16	–
NCC(CC(=O)O)c1ccc(Cl)cc1 (centres undefined)	-4	–
Clc1cccc(N2CCNCC2)c1	-6.3	–
NN=C(N)N	–	inactive
CNCC(O)c1ccc(O)cc1 (centres undefined)	0.9	–

The compounds below were run against Alpha-galactosidase (Coffea arabica) (UniProt Q42656) (assay: Counterscreen for Glucocerebrosidase Inhibitors: qHTS Assay for Coffee Bean alpha-Galactosidase at pH 5.9 (AID 998;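 note: plate controls were uninhibited enzyme for no effect and no-enzyme basal signal for full effect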)). Conditions: coffee bean alpha-galactosidase enzyme assay; series mostly up to 76.9 µM; activity, negative = inhibition: at the top concentration.
Alpha-galactosidase (Coffea arabica), sequence (Q42656 whole entry, looked up): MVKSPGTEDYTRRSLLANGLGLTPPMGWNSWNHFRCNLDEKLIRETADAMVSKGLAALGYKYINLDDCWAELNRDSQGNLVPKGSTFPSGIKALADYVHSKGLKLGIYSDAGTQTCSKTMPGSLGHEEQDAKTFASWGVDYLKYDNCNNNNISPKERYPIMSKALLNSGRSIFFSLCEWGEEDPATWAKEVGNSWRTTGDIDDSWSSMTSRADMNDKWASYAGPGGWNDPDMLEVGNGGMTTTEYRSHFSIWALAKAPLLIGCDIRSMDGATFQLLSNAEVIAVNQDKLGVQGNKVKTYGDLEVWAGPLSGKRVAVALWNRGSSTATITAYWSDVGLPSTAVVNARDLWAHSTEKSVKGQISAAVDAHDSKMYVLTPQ
Summary of the method: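 Enzyme 2 nM + cpd (0.7 nM–77 uM titration) + 4-MU-alpha-Gal 80 uM, pH 5.9 citrate/Tween-20, RT 20 min, NaOH/glycine stop pH 10, fluor 365/440. Normalized to no-enzyme and full-activity controls; Hill-fit AC50.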

SMILES	activity, negative = inhibition [%]	outcome
CC1=C(/C=C/C(C)=C/C=C/C(C)=C/C(=O)Nc2ccc(O)cc2)C(C)(C)CCC1	-8.62	–
CC[N+](CC)(CC)CC	2.92	–
N#CC(C#N)=Cc1ccc(O)c(O)c1	-1.49	–
NS(=O)(=O)c1cc2c(cc1Cl)NC=NS2(=O)=O	-4.12	–
Cc1cn([C@H]2C=C[C@@H](CO)O2)c(=O)[nH]c1=O	2.02	–
CC(C)(C)NC(=O)[C@H]1CC[C@H]2[C@@H]3CC[C@H]4NC(=O)C=C[C@]4(C)[C@H]3CC[C@]12C	-0.442	–
N[C@@H]1C[C@H]1c1ccccc1	-2.37	–
O=c1[nH]c2ccccc2n1C1CCN(CCCC(c2ccc(F)cc2)c2ccc(F)cc2)CC1	-14	–
O=c1[nH]c2ccccc2n1CCCN1CCC(n2c(=O)[nH]c3cc(Cl)ccc32)CC1	1.03	–
Clc1ccc2c(c1)C(N1CCNCC1)=Nc1ccccc1O2	-1.41	–
CCCC(C)(COC(N)=O)COC(=O)NC(C)C (centres undefined)	-2.26	–
NCC1(CC(=O)O)CCCCC1	-1.76	–
CCCN1CCC[C@@H]2Cc3nc(N)ncc3C[C@H]21	-0.355	–
NCC(CC(=O)O)c1ccc(Cl)cc1 (centres undefined)	-0.689	–
Clc1cccc(N2CCNCC2)c1	-1.94	–
Nc1nnc(-c2cccc(Cl)c2Cl)c(N)n1	5.29	–
Nc1nc(N)c2nc(-c3ccccc3)c(N)nc2n1	50.5	–
CN(C)CCC[C@@]1(c2ccc(F)cc2)OCc2cc(C#N)ccc21	-1.24	–
CC(C)[N+](C)(CCOC(=O)C1c2ccccc2Oc2ccccc21)C(C)C	-0.451	–
CN(C)c1nc(N(C)C)nc(N(C)C)n1	0.0404	–
CC(=O)Nc1nnc(S(N)(=O)=O)s1	1.75	–
CCOC(=O)c1ncn2c1CN(C)C(=O)c1cc(F)ccc1-2	-0.989	–
NN=C(N)N	–	inactive
CNCC(O)c1ccc(O)cc1 (centres undefined)	0.908	–
Clc1ccc(C(c2ccccc2Cl)C(Cl)Cl)cc1 (centres undefined)	-3.39	–
C[C@](N)(Cc1ccc(O)c(O)c1)C(=O)O	-0.582	–
O=c1[nH]cc(F)c(=O)[nH]1	-0.787	–
COc1ccc(Cc2nccc3cc(OC)c(OC)cc23)cc1OC	-1.9	–
